HPGD block = inhibitors of human 15-hydroxyprostaglandin dehydrogenase (HPGD); actives 4.3% (n = 150,000); purified HPGD, NADH fluorescence kinetic, PGE2 substrate; Potency, µM, usual class: inhibitors
Target sequence (P15428 whole entry, looked up): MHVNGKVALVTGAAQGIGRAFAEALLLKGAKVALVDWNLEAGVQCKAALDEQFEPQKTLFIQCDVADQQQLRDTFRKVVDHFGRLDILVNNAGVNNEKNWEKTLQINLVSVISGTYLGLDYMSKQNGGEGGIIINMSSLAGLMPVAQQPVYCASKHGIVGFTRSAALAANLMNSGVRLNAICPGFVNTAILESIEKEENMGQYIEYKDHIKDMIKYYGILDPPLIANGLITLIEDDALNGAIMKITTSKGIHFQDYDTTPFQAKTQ
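NADH formation kinetics: reaction with 30 uM PGE2 and 1 mM NAD+ (final), 20 nM enzyme, Tris-HCl pH 8 with Tween 20, after 15 min compound preincubation at room temperature. Fluorescence change, last versus first of five reads.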
HttQ103 aggreg = mutant huntingtin aggregation inhibition; Potency, µM (titrated, usually from 46.1 µM), actives largely listed as inhibitors; PC12 HttQ103-GFP aggregates, Acumen cytometry, 40 h; actives 1.1% (n = 220,000); active = well fitted curve in the direction sought with a large enough effect; inconclusive = small, poorly fitted or top-dose-only effect, or another doubt; inactive = no such curve, though single readings can be large; an effect the other way counts as inactive or inconclusive; note: nearly all actives have a fitted effect of over 60% in size
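Aggregates are detected as GFP objects 1–25 µm with signal 6 STDEV over background in lysates of induced PC12 cells. These carry Huntingtin exon 1 with 103 glutamines fused to GFP under an ecdysone promoter; compounds titrated.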
RGS12 GoLoco inh = RGS12 GoLoco-Gai1 interaction inhibition; Gai1:RGS12 GoLoco peptide FP, rhodamine, 10 min; Potency, µM (top dose mostly 61.6 µM), most hits filed as inhibitors; actives 0.44% (n = 230,000); AID 880; active = well fitted inhibition curve with a large enough effect, not every such curve was filed as active; inactive = no such curve, though single readings can be large or run the other way; note: nearly all actives have a fitted effect of over 30% in size
Target sequence (P63096 whole entry, looked up): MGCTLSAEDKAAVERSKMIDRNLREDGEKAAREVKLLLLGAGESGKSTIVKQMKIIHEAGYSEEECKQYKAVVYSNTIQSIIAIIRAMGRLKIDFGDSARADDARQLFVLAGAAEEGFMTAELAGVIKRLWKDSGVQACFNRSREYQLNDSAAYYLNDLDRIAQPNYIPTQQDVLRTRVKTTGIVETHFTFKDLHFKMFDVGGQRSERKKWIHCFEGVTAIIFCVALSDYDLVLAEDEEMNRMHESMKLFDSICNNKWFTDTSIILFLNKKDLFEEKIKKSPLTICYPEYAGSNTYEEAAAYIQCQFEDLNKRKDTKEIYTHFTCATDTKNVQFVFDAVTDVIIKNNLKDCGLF
ALDH1A1 inh = ALDH1A1 (human) enzyme inhibition; Purified ALDH1A1, NADH fluorescence, propionaldehyde substrate; Potency, µM (top dose mostly 75.3 µM), most hits filed as inhibitors; actives 7.3% (n = 220,000); AID 1030
HTT ATP protect = Huntington cell model cytoprotection by ATP luminescence | AID 1471 | PC12 HTT-Q103 induced, cytoprotection, ATP luminescence, 40 h | actives 0.14% (n = 230,000) | Potency, µM (doses to about 56.4 µM), actives largely listed as activators; active = well fitted curve in the direction sought with a large enough effect; inconclusive = small, poorly fitted or top-dose-only effect, or another doubt; inactive = no such curve, though single readings can be large; an effect the other way counts as inactive or inconclusive; note: nearly all actives have a fitted effect of over 45% in size
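Compounds were screened for protection of PC12 cells against cell death after tebufenozide induction (100 nM final) of mutant Huntingtin exon 1 (Q103) fused to GFP.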
PNC inhibitor = blocks assembly of the perinucleolar compartment | PC3M PTB-GFP, PNC prevalence imaging, 16 h; active compounds read low | activity change (PNC), negative = inhibition, % at 10 µM | actives 3.1% (n = 140,000);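 active = readout at or below -70, meaning at least 70% loss of cells showing the perinucleolar compartment, a nuclear body marking cancer cells; inconclusive = readout between -30 and a set limit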
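Read-out is percentage of cells bearing a perinucleolar compartment, from automated 20x imaging of fixed, Hoechst-stained PC3M PTB-GFP cells. Cells were seeded 4 h, then exposed 16 h to compound (23 nl of library stock) in duplicate plates.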
Hits are given with their value; – = inactive; ? = inconclusive; · = no result given; [ ] = dose if it differs, or a comment. Only some compounds are listed: those with a hit (about 11% of all), similar ones and a draw of the others. Unless noted, calls come from the whole dose curve; as a rule, active = well fitted inhibition curve with a large enough effect (not every such curve was filed as active); inconclusive = small, poorly fitted or top-dose-only effect, or another doubt; inactive = no such curve, though single readings can be large or run the other way.

SMILES	HPGD block	HttQ103 aggreg	RGS12 GoLoco inh	ALDH1A1 inh	HTT ATP protect	PNC inhibitor
COc1cccc(NC(=O)Nc2ccccc2C(N)=O)c1	·	–	–	–	·	·
CC(=O)NS(=O)(=O)c1ccc(NC(=O)/C=C/c2ccco2)cc1	·	–	–	?	·	·
CCOc1ccc2c(O)csc2c1	–	–	–	25µM	–[10 µM]	–
COc1cccc(C2CC(c3c(-c4ccccc4)c4cc(Cl)ccc4[nH]c3=O)=NN2S(C)(=O)=O)c1OC (stereo not given)	–	?	–	5µM	–	–
C/C(=N\NC(=O)COc1ccccc1-c1ccccc1)c1cccnc1	·	–	–	14µM	–[10 µM]	·
CSc1nc2sc(-c3ccccc3)cc2c(=O)n1N	–	–	–	?	–	–
COc1ccccc1CN1CCNC(=O)C1CC(=O)NC1Cc2ccccc2C1 (stereo not given)	·	–[9.22 µM]	–	?	–[10 µM]	·
CCc1nc(N2CCN(C(=O)c3ccco3)CC2)c2c3c(sc2n1)CCCC3	–	–	–	?	–	–
Cn1c(SCc2nc(-c3ccc(Cl)cc3)no2)nnc1-c1cccs1	–	–[9.22 µM]	–	–	–	-111
O=[N+]([O-])c1ccc(-c2ccc(S(=O)(=O)NCCN3CCCC3)cc2)cc1	·	–	–	–	–	·
COC(=O)c1cn(-c2ccccc2)nc1-c1ccccc1	–	–	–	–	?	–
Cn1c(=O)[nH]c(=O)c2c1nc(N1CCCCCC1)n2CC(N)=O	–	–	–	14µM	–[1.9 µM]	–
CO[C@H]1C[C@@H]2CC[C@@H](C)[C@@](O)(O2)C(=O)C(=O)N2CCCC[C@H]2C(=O)O[C@H]([C@H](C)C[C@@H]2CC[C@@H](OCCO)[C@H](OC)C2)CC(=O)[C@H](C)/C=C(\C)[C@@H](O)[C@@H](OC)C(=O)[C@H](C)C[C@H](C)/C=C/C=C/C=C/1C	·	–	·	·	–	·
O=C1CN(CC(=O)Nc2cccc(Cl)c2Cl)c2ccccc2N1	·	?	–	4µM	–[10 µM]	·
CC1CCc2c(sc(NC(=O)c3ccc(Cn4cc([N+](=O)[O-])cn4)o3)c2C#N)C1 (stereo not given)	–	–	–	25.1µM	–	–
CC(c1ccon1)N(C)Cc1cn(Cc2ccccc2)nc1-c1ccc2c(c1)OCO2 (stereo not given)	·	14µM	–	–	–	·
CC(Cc1n[nH]c(=S)o1)c1ccccc1 (stereo not given)	·	–	–	17.8µM	–[10 µM]	·
CCCN(CCC)C(=O)CC(c1ccccc1)c1ccco1 (stereo not given)	·	–[9.22 µM]	–	·	–[10 µM]	·
O[C@@H](c1cc(-c2ccccc2)nc2c1ccc1ccccc12)[C@@H]1CCCCN1	·	·	·	·	–[10 µM]	·
CCOC(=O)CC1C(=O)NCCN1S(=O)(=O)c1ccccc1Cl (stereo not given)	–	–	–	–	–	–
COc1cc(/C=C(\C#N)C(N)=O)cc(CSc2nc3ccccc3s2)c1O	39.8µM	·	–	?	–	·
O=C(NC(NC(=S)Nc1c(Cl)cc(Cl)cc1Cl)C(Cl)(Cl)Cl)OCc1ccccc1 (stereo not given)	–	–	–	3.55µM	–[10 µM]	–
Cc1nc(NCCO)c2nc(-c3ccccc3)n(CCN(C)C)c2n1	?	·	–	?	–	·
CCOc1ccc(C(=O)NC(=S)Nc2ccccc2N2CCCCC2)cc1[N+](=O)[O-]	–	–	–	?	–[10 µM]	–
CS(=O)(=O)c1cc([N+](=O)[O-])c(Sc2nc3ccccc3[nH]2)c([N+](=O)[O-])c1	3.55µM	?	7.94µM	8.91µM	–	?
SMILES	HPGD block	HttQ103 aggreg	RGS12 GoLoco inh	ALDH1A1 inh	HTT ATP protect	PNC inhibitor
CC(C)(C)OC(=O)CNC(=O)c1[nH]cnc1C(=O)Nc1ccc(Cl)cc1	·	–[9.22 µM]	–	·	–[10 µM]	·
CC(=O)Nc1ccc(S(=O)(=O)N(Cc2ccco2)CC2CCCO2)cc1 (stereo not given)	–	–	–	12.6µM	–	–
COC(=O)c1ccc(CSc2nnc(-c3ccccc3)n2C)o1	·	–	–	–	–[10 µM]	·
CC(=O)c1cccc(NC(=S)NC(=O)CC(C)C)c1	16µM	–	–	–	–	–
Cc1ccccc1C(=O)NCC(=O)NNC(=S)NC(=O)c1ccccc1C	25.1µM	–	–	–	·	–
CCCn1c(-c2ccc(F)cc2)nc2c(NCCCN(C)C)nc(C)nc21	–	·	–	?	–	·
Cn1cccc1C(=O)N1CCC2(CCCN(c3ccc(-c4ccccc4)cc3)C2)CC1	–	·	–	?	–	·
COc1ccc(Sc2ccc(/C=C3\C(=O)NN(c4ccccc4)C3=O)o2)cc1	16µM	?	–	?	–[10 µM]	–
Cc1cc(=O)c2n(Cc3ccc(Cl)cc3)nc[n+]2[nH]1	–	–	–	20µM	–	–
O=C(NN1C(=O)c2ccccc2NC1c1ccccn1)c1ccc([N+](=O)[O-])cc1 (stereo not given)	–	–	–	–	–[10 µM]	?
CC(C)(C)C(=O)Nc1nnc(-c2ccncc2)o1	–	–	–	–	–[10 µM]	–
O=C(O)C(=Cc1ccc(-c2ccccc2)cc1)C(=O)O	–	·	–[14.2 µM]	–[13.5 µM]	–[10 µM]	·
Cc1nn(C)c(Sc2ccccc2N)c1[N+](=O)[O-]	·	–[9.22 µM]	–	3.98µM	–[10 µM]	·
Cc1ccc(S(=O)(=O)OCC2CN3C(CCC(C)C3c3ccc(Br)cc3)C(=O)O2)cc1 (stereo not given)	·	·	·	?	–[10 µM]	·
Cc1ccc(N(C(=O)CCl)C(C(=O)NC2CCCCC2)c2cccnc2)cc1C (stereo not given)	–	3.55µM	–	–	–[10 µM]	?
O=C(NCc1ccc2c(c1)OCO2)c1nn(-c2ccccc2)c(=O)c2ccccc12	–	–	–	5.62µM	–[10 µM]	–
O=C(CSc1nnnn1C1CCCC1)N1CCCc2ccccc21	–	–	–	10µM	–	?
Cc1cc(C)c(NC(=O)Nc2ccccc2C)c(Cl)c1	·	·	–	–	·	·
COc1ccc(-c2nc(-c3ccccc3)c(NC(C)(C)C)o2)cc1	–	·	–	–	?	·
CCOC(=O)Cn1c(=O)oc2cc(S(=O)(=O)Nc3cc(OCC)ccc3OCC)ccc21	–	–	–	–	–[0.074 µM]	–
CCC(C)(C)n1nnnc1C(c1ccc2ncccc2c1)N1CCN(c2nc3ccccc3s2)CC1 (stereo not given)	–	–	–	–	–[10 µM]	-85.9
O=S(=O)(NC1c2cccc3cccc(c23)C1N1CCNCC1)c1ccccc1 (stereo not given)	–	–	–	–	–	?
COc1ccc(C(=O)c2ccc(OC)cc2OC)cc1	·	–[9.22 µM]	–	·	–[10 µM]	·
NC(=S)NN=C1C2CC3CC(C2)CC1C3	·	–	–	25.1µM	–[10 µM]	·
Cc1nn(-c2ccccc2)c(Cl)c1/C=N/NC(=O)CCNc1n[nH]c(=O)[nH]c1=O	·	–[9.22 µM]	–	·	–[10 µM]	·
CC12CC(c3ccccc3O1)N(C(=O)c1ccco1)C(=S)N2c1ccc(F)cc1 (stereo not given)	–	?	–	–	–	–
COc1ccc(C2CC(c3ccccc3)=NN2c2ccc(S(N)(=O)=O)cc2)cc1OC (stereo not given)	·	–[9.22 µM]	–	?	–	·
C=CCn1c(SC(C)C#N)nc2sc(CC)cc2c1=O (stereo not given)	·	–	–	2µM	–	·
COc1ccc2c(CC(=O)NCc3cccs3)coc2c1	·	–	–	–	–	·
